We go through four compounds from PubChem BioAssay.

The nature of experiment [1]: optical density shifts of acrAB sulA E. coli – strain DRC41, OD650, 48 h, E. coli filamentation inducer project, primary screen (AID 1152).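 Also: E. coli MC1000 strain DRC41 lacking acrAB efflux pump and sulA.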 The note with it: higher = more signal, called active from +8 up or from −8 down.
A short description of experiment [2]: probe aLefty1 binding on compound microarray – biochemical, small-molecule microarray, 635/667 nm fluorescence, primary screen (AID 1153).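 Also: score merges spot fluorescence with signal-to-noise ratio from the scanned slide images.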 The settings on record: higher = more signal.
Experiment [3] is described as follows: plasmodial surface anion channel blockers, osmotic lysis – cell-based, P. falciparum Indochina, OD700, 1 h, primary screen (AID 1154). The note with it: P. falciparum Indochina infected RBC osmotic lysis, higher = more signal, called active from +8 up or from −8 down.
Experiment [4] in a line: plasmodial surface anion channel blockers, osmotic lysis – cell-based, P. falciparum Indochina, OD700, 2 h, primary screen (AID 1155).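 Also: lysis reports solute entry through the parasite surface anion channel PSAC.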 The note with it: P. falciparum Indochina infected erythrocytes, higher = more signal, called active from +8 up or from −8 down.
A short description of experiment [5]: changes in parasitized red cell lysis, either direction – P. falciparum Indochina, OD700, 3 h, PSAC antagonist project, primary screen (AID 1156). The settings on record: P. falciparum-infected erythrocytes, osmotic lysis, higher = more signal, called active from +8 up or from −8 down.
Experiment [6] is described as follows: plasmodial surface anion channel blockers, osmotic lysis – cell-based, P. falciparum Indochina, OD700, 18 h, primary screen (AID 1157). The settings on record: P. falciparum Indochina infected erythrocytes, osmotic lysis OD700, 18 h; higher = more signal, called active from +8 up or from −8 down.
A short description of experiment [7]: S6 kinase pathway phospho-S6 level changes – cell-based, A549, cytoblot, luminescence, serum-stimulated, primary screen (AID 1158).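 Also: serum-stimulated A549 lung adenocarcinoma cells; signal is phosphorylated S6 detected by cytoblot immunostaining with HRP secondary.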 The note with it: 5 h, higher = more signal.
In experiment [8] the target is NADPH oxidase 2 (Homo sapiens) (UniProt P04839). The experiment can be described thus: compounds shifting NOX2 Amplex Red fluorescence – cell-based, HEK293-NOX2, PMA-stimulated, NOX inhibitor project, primary screen (AID 1159). Also: test concentration not given here. The note with it: 45 min, higher = more signal, called active from +8 up or from −8 down.
Chain of NADPH oxidase 2 (Homo sapiens) (P04839 whole entry, looked up): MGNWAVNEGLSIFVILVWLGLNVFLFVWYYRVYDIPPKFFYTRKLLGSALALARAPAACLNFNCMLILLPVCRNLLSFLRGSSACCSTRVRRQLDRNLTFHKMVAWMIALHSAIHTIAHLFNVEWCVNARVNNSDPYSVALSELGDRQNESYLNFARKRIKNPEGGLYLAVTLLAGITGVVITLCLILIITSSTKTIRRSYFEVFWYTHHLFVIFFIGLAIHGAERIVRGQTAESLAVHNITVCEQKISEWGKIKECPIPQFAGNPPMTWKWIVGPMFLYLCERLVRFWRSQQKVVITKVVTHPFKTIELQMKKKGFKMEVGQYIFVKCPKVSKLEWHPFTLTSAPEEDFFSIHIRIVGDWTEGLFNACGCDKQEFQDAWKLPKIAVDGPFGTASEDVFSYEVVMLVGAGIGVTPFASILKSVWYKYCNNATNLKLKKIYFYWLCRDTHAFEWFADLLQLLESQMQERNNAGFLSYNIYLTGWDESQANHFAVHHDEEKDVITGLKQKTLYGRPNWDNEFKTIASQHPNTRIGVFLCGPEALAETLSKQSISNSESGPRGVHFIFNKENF
Experiment [9] addresses NADPH oxidase 4 (Homo sapiens) (UniProt Q9NPH5). The experiment can be described thus: compounds shifting NOX4 Amplex Red fluorescence – cell-based, HEK293-NOX4, tetracycline-induced, NOX inhibitor project, primary screen (AID 1160). The note with it: HEK293-NOX4, Amplex Red H2O2 fluorescence, 45 min; higher = more signal, called active from +8 up or from −8 down.
Experiment [10] concerns the target NADPH oxidase 5 (Homo sapiens) (UniProt Q96PH1). The experiment can be described thus: compounds shifting NOX5 Amplex Red fluorescence – cell-based, HEK293-NOX5, NOX inhibitor project, primary screen (AID 1161). The note with it: HEK293-NOX5, ionomycin, 45 min, higher = more signal.
Experiment [11] can be described thus: compound effects on lung adenocarcinoma cell viability – A549, calcein-AM fluorescence, 48 h, basal, profiling panel (AID 1162). Also: test concentration not given here. The note with it: higher = more signal.
Experiment [12] can be described thus: compound effects on differentiated 3T3-L1 adipocyte viability – cell-based, 3T3-L1 adipocytes, calcein-AM fluorescence, 48 h, basal, profiling panel (AID 1163). Also: test concentration not given here. The settings on record: 3T3-L1 adipocytes viability, higher = more signal.
Experiment [13] is described as follows: compound effects on hepatocellular carcinoma cell viability – HepG2, calcein-AM fluorescence, 48 h, basal, profiling panel (AID 1164). Also: test concentration not given here. The settings on record: higher = more signal.
Experiment [14] can be described thus: compound effects on multiple myeloma cell viability – MM1S, calcein-AM fluorescence, 48 h, basal, profiling panel (AID 1165).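 Also: viability of MM1S multiple myeloma cells under basal unstimulated conditions; test concentration not given here.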 The settings on record: higher = more signal.
A short description of experiment [15]: calcein-AM signal in unstimulated myeloma cells – cell-based, calcein-AM fluorescence, 48 h, PK04 Diversity Set, profiling panel (AID 1166).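 Also: cells grown under basal conditions without added stimulus; test concentration not given here.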 The note with it: RPMI8226 myeloma viability, higher = more signal.
Experiment [16] in a line: JC-1 mitochondrial signal, unstimulated HepG2 cells – cell-based, JC-1 fluorescence, 24 h, 100 nL compound, profiling panel (AID 1167). Also: test concentration not given here. The settings on record: HepG2 mitochondrial potential, higher = more signal.
Experiment [17] can be described thus: JC-1 mitochondrial signal, unstimulated adipocytes – cell-based, JC-1 fluorescence, 3T3-L1 adipocytes, 24 h, 100 nL compound, profiling panel (AID 1168). Also: test concentration not given here. The settings on record: JC-1 mitochondrial fluorescence, higher = more signal, called active from +8 up or from −8 down.
A short description of experiment [18]: JC-1 mitochondrial signal, unstimulated myeloma cells – cell-based, JC-1 fluorescence, RPMI8226, 24 h, 100 nL compound, profiling panel (AID 1169). Also: test concentration not given here. The note with it: JC-1 mitochondrial potential fluorescence, higher = more signal.
The nature of experiment [19]: JC-1 mitochondrial signal, unstimulated MM1S myeloma – cell-based, JC-1 fluorescence, 24 h, 100 nL compound, profiling panel (AID 1170). Also: test concentration not given here. The note with it: MM1S mitochondrial potential, higher = more signal.
Experiment [20] in a line: resazurin metabolic signal in A549 cells – cell-based, resazurin fluorescence, 24 h, PK04 Diversity Set, profiling panel (AID 1171). Also: test concentration not given here. The note with it: A549 viability, higher = more signal, called active from +8 up or from −8 down. On the technique in general: The colour change of resazurin is a common sign of viable cells or microbes.

Active and inactive are the calls of the source.

Chain of NADPH oxidase 4 (Homo sapiens) (Q9NPH5 whole entry, looked up): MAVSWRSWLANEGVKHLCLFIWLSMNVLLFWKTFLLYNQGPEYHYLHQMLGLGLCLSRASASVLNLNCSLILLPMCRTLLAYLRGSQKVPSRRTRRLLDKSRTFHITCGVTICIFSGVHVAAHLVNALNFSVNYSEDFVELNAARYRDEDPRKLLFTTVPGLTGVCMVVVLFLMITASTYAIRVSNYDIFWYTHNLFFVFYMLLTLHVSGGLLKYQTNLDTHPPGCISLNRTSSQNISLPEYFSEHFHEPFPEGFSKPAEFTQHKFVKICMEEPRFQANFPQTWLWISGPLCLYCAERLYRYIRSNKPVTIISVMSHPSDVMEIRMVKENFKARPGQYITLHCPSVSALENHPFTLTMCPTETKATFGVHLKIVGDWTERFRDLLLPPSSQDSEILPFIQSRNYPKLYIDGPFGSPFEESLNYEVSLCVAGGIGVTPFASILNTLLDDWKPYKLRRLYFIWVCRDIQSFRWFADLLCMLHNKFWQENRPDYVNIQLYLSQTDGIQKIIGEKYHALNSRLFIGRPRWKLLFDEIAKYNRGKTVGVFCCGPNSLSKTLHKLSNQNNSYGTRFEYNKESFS
Chain of NADPH oxidase 5 (Homo sapiens) (Q96PH1 whole entry, looked up): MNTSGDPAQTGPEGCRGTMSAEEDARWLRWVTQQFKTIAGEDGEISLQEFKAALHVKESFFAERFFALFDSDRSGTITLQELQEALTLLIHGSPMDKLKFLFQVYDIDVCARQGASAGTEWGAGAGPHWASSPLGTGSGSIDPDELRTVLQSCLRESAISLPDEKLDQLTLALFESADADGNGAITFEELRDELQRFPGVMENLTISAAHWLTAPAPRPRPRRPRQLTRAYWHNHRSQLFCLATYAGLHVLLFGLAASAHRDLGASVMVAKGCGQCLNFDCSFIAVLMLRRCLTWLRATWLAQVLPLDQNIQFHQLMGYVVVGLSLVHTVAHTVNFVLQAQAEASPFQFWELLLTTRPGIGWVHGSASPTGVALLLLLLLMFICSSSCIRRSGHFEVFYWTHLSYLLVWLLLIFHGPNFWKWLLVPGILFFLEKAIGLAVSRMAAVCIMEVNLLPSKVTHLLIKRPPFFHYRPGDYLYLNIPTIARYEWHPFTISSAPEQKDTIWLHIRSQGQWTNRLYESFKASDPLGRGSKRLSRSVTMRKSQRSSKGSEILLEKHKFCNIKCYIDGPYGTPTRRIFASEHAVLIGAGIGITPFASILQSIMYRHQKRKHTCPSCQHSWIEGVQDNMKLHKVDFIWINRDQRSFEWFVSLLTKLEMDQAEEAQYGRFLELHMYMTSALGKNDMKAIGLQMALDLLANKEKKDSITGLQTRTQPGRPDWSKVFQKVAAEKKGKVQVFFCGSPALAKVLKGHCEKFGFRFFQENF

In the case of `CO[C@@H]1COC(=O)[C@@H](C)NC(=O)CC=C[C@@H](C)[C@H](NS(=O)(=O)c2ccc(C)cc2)COC(=O)[C@H](C)NC(=O)CC=C[C@H]1C`, the z-score in [1] was 0.69 (inactive); in [3], 0.079 (inactive); in [4], -0.121 (inactive); in experiment [5] it was -0.361 (inactive); in experiment [6] it was -0.0378 (inactive); in [7] it was -0.363. The z-score in experiment [8] is 0.931 (inactive); in [9], 0.649 (inactive); in experiment [10], -0.165; in [11], 0.458; in [12], 0.177; in experiment [13], 0.196. For the same compound, the z-score in experiment [14] was -0.0848; in [15] it was -0.036; in experiment [16] it was -0.125; in experiment [17], -0.172 (inactive); in experiment [18], 0.51; in experiment [19], 0.468. For the same compound, the z-score in experiment [20] was 1.33 (inactive). Also, in experiment [2], the composite z-score is -0.145.

On to `CO[C@H]1COC(=O)[C@@H](Cc2ccccc2)NC(=O)[C@@H](C)COC(=O)CCC[C@@H]1C`, for which the z-score was 0.558 (inactive) in [1]; -1.19 (inactive) in experiment [3]; -1.66 (inactive) in experiment [4]; -0.155 (inactive) in experiment [5]; -2.21 (inactive) in [6]; 0.781 in experiment [7]. Also, the z-score in experiment [8] is -0.785 (inactive); in [9], 0.533 (inactive); in [10], 0.789; in experiment [11], 0.704; in experiment [12], 0.0955; in experiment [13], 0.577. Besides, the z-score in experiment [14] was -0.267; in experiment [15], -0.283; in experiment [16] it was -0.212; in experiment [17], 0.00303 (inactive); in experiment [18] it was -0.161; in experiment [19] it was -1.23. Moreover, in experiment [20], the z-score was 0.6 (inactive). For the same compound, the composite z-score in [2] is -0.309.

`CCCNC(=O)OC[C@H]1O[C@H](CCON=C(C)CCN2CCCc3nc(C)c(C)cc32)C=C[C@@H]1Oc1ccc(OC)cc1`: the z-score is 0.794 (inactive) in experiment [1]; 5.53 (inactive) in experiment [3]; 0.722 (inactive) in experiment [4]; 0.99 (inactive) in [5]; 0.318 (inactive) in experiment [6]; -0.546 in experiment [7]. Also, the z-score is -0.995 (inactive) in [8]; 0.166 (inactive) in experiment [9]; -1.14 in experiment [10]; 0.476 in experiment [11]; 1.43 in experiment [12]; -0.243 in experiment [13]. Further, the z-score in experiment [14] was -0.878; in experiment [15], -1.57; in [16], 2.15; in [17], -1.09 (inactive); in [18] it was 0.455; in [19], 0.023. Also, the z-score in [20] was 1.21 (inactive). In addition, the composite z-score in [2] is -0.0061.

`C#CCCCON=C1C[C@@H](O)[C@@H](O)[C@@H]2[C@@H]3C(=O)N(CC)C(=O)[C@@H]3CC[C@@H]12`: the z-score is -0.229 (inactive) in experiment [1]; 0.299 (inactive) in experiment [3]; 0.363 (inactive) in [4]; -0.26 (inactive) in experiment [5]; -0.0637 (inactive) in experiment [6]; -0.595 in experiment [7]. Moreover, the z-score in [8] was 0.275 (inactive); in [9], 0.764 (inactive); in experiment [10], -0.64; in experiment [11], -0.36; in experiment [12], -0.843; in experiment [13], 0.075. The z-score in experiment [14] was 0.0133; in experiment [15] it was 0.338; in [16], -0.836; in [17], -1.26 (inactive); in experiment [18], -0.0744; in experiment [19] it was -0.312. Also, in experiment [20], the z-score was -0.526 (inactive). For the same compound, the composite z-score in [2] is -0.243.
